High-throughput results deposited in PubChem BioAssay by several laboratories.
CYP2C9 act: activators of human CYP2C9 | hit rate 1.4% among 96,000 | activation factor at 5 µM | AID 1024 | recombinant CYP2C9, luciferin-H conversion, luminescence; hits give high values; factor 1 = untreated enzyme, 0 = blocked;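 active = activation factor of 2 or more for CYP2C9 at a 5 µM dose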;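 note: 0 = sulfaphenazole-blocked wells and 1 = vehicle-only wells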
CYP2C19 inhib: human CYP2C19 inhibition. P33261. hit rate 21% among 96,000. CYP2C19 Supersomes, luciferin-H EGE luminescence, 30 min. inhibition, % at 5 µM;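 active = CYP2C19 inhibition above a set limit at 5 µM in the primary screen, cut at about 50% in these data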;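 note: plate controls were negative control wells for no effect and 2.5 mM tranylcypromine positive control for full effect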
Target sequence (P33261 whole entry, looked up): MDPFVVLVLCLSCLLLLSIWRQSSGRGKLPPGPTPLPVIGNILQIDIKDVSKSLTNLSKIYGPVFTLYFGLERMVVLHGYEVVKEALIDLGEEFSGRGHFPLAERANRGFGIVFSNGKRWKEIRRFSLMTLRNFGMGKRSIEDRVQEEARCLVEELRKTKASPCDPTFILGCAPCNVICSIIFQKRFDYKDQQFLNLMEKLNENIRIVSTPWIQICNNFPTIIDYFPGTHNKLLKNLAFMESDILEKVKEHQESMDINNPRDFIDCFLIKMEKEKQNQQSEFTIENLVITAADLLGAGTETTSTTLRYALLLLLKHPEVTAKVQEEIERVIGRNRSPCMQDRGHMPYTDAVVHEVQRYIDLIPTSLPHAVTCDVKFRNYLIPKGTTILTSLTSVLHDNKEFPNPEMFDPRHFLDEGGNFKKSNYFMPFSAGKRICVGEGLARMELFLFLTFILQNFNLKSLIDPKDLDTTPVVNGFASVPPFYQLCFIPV
sEH inhibitor: blocks human soluble epoxide hydrolase activity. recombinant human sEH enzymatic activity assay. inhibition, % at 2 µM. hit rate 0.34% among 91,000; in the data active = inhibition above about 80%
CYP2C9 inhib: human CYP2C9 inhibition. hit rate 20% among 96,000. AID 777. P11712. CYP2C9 Supersomes, luciferin-H conversion, luminescence. inhibition, % at 5 µM;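 active = blocking of liver enzyme CYP2C9 beyond about 50% at 5 µM, limit read from the data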
sEH activator: soluble epoxide hydrolase (human) activation; P34913; purified human sEH enzymatic activity, activator screen; activation, % at 2 µM; hit rate 0.04% among 91,000; AID 717; in the data active = activation above about 37%
CYP2C19 activ: cytochrome P450 2C19 (human) activation. P33261. recombinant CYP2C19, luciferin-H EGE luminescence; hits give high values; 0 = fully inhibited enzyme, 1 = untreated enzyme. activation factor at 5 µM. 96,000 tested, under 10 active. AID 1025;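 active = activation factor of at least 2 at 5 µM in the primary screen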;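 note: 0 = wells with 2.5 mM tranylcypromine and 1 = vehicle-only wells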
* hit, by the source's call; x = not tested or not shown. Rows were chosen to be rich in hits. Some 27% of all compounds tested hit in one or more screens of this group.

SMILES	CYP2C9 act	CYP2C19 inhib	sEH inhibitor	CYP2C9 inhib	sEH activator	CYP2C19 activ
CC(=O)Oc1cc2oc(=O)c3c(c2cc1Cl)CCC3	1.1	-12.3	x	-5.1	x	1.1
CCOC(=O)Cc1cn2c(=O)cc(CSCC(=O)Nc3ccc(C)c(C)c3)nc2s1	0.3	21.3	x	74.3*	x	0.8
CCC(=O)OC1=C2C(=Nc3c(c(=O)n(C)c(=O)n3C)C2c2ccccc2)c2ccccc21 (stereo not given)	x	x	-11.2	x	10.4	x
O=C(Oc1ccc(Cl)c2cccnc12)N1CCOCC1	0.8	12.4	6.6	16.0	-6.7	0.9
CCOC(=O)CSc1nnc(CNC(=O)c2ccc(S(=O)(=O)N3CCCCC3)cc2)n1C	0.9	11.0	-3.2	14.5	6.4	0.9
COc1cc2c(cc1OC)CN(Cc1ccc(C)s1)CC2	0.7	86.4*	17.0	33.2	-15.3	0.1
CC(=O)Nn1cc2c(c1-c1ccccc1)c(=O)n(C)c(=O)n2C	1.1	-4.9	4.5	-11.0	-4.9	1
Cc1ccc(NC(=O)CCn2c(=O)oc3ccccc32)cc1	0.9	25.0	x	9.1	x	0.8
Nc1ccc(Cl)cc1/C(=N/O)c1ccccc1	0.4	77.9*	x	55.9*	x	0.2
O=C(C(c1ccccc1)c1ccccc1)N1CCN(Cc2ccncc2)CC1	0.1	43.9	-1.7	87.7*	2.4	0.6
N#Cc1ccsc1NC(=O)COC(=O)CCCSc1nc2ccccc2s1	0.6	18.1	x	35.2	x	0.8
O=C(O)C1Cc2ccccc2CN1S(=O)(=O)c1ccc2ccccc2c1 (stereo not given)	0.9	4.5	-0.3	7.5	3.4	1
S=C(NC1CCCCC1)c1ccc2c(c1)OCO2	1	83.3*	2.2	-2.1	-3.3	0.2
Cc1cc(C)n(CC(O)COc2ccc(OCC(O)Cn3nc(C)cc3C)cc2)n1 (stereo not given)	x	x	-13.5	x	17.2	x
COC(=O)c1[nH]c2cc(OC)c(OC)cc2c1NC(=O)c1cccc(OC)c1	0.4	6.3	6.9	58.7*	-7.3	0.9
CCCc1cc(-c2[nH]ncc2-c2ccc3c(c2)OCCCO3)c(O)cc1OC	0	86.4*	3.6	100.3*	-4.1	0.1
FC(F)(F)Oc1ccc(Nc2nc3ccccc3o2)cc1	0.2	4.3	x	75.5*	x	1
O=C(NCN1CCc2ccccc2C1)c1ccccc1	0.8	81.3*	0.0	19.7	0.0	0.2
Cc1noc(C)c1C(=O)OCC(=O)c1c[nH]c2ccccc12	0.1	90.8*	x	88.0*	x	0.1
COc1c(Cl)cc(-c2noc(C)c2C(=O)NCCc2ccc(C)cc2)cc1Cl	0.6	-2.3	-1.7	39.3	0.8	1
O=c1c([N+](=O)[O-])cc(C(F)(F)F)cn1Cc1c(Cl)cccc1Cl	0.8	46.5	4.4	19.6	-1.6	0.5
COc1ccc(C2C(C#N)=C(N)Oc3cc(C)n(Cc4ccco4)c(=O)c32)cc1 (stereo not given)	0.3	16.8	-6.3	68.3*	5.3	0.8
CC(NC(=O)CSc1nc2ccccc2c(=O)n1CCCO)c1ccccc1 (stereo not given)	0.1	72.1*	-1.4	89.8*	-0.5	0.3
COc1cccc(C(=O)Nc2cccc(OCC(=O)O)c2)c1	0.6	70.1*	-0.9	36.5	-1.4	0.3
Cc1ccc(S(=O)(=O)NCc2ccc(C(=O)N3CCN(Cc4ccccc4)CC3)cc2)cc1	0.7	38.6	-5.8	30.0	2.7	0.6
SMILES	CYP2C9 act	CYP2C19 inhib	sEH inhibitor	CYP2C9 inhib	sEH activator	CYP2C19 activ
COc1cccc(C(=O)OCn2nnc3ccccc3c2=O)c1	0.9	81.0*	10.4	11.5	-8.1	0.2
COC(=O)CSc1nnc(CNc2nc(-c3ccccc3)cs2)n1C	x	x	4.5	x	-1.4	x
CCC(OC(=O)c1cc2sccc2n1C)C(=O)NCC1CCCO1 (stereo not given)	0.9	24.6	3.7	11.0	-1.6	0.8
COCCCN1C(=O)C(O)=C(C(=O)c2ccc(C)o2)C1c1cccc(Br)c1 (stereo not given)	0.9	7.1	-4.1	12.2	3.7	0.9
COc1cccc(NC(=O)CSc2nnc(-c3cccs3)n2C)c1	0.9	24.1	0.2	11.3	-1.4	0.8
O=C(Nn1c(Cc2cccs2)nc2ccccc2c1=O)c1cccs1	0.2	83.6*	x	79.6*	x	0.2
COc1cccc(CN(Cc2cccnc2)S(=O)(=O)c2ccc(-n3cnnn3)c(C)c2)c1OC	0.6	78.0*	-0.5	43.8	-1.6	0.2
CC(C)(C)c1nnc2sc(SC/C(O)=C(\C#N)c3nc4ccccc4[nH]3)nn2c1=O	0.6	68.0*	-11.7	43.2	10.2	0.3
Cc1cccnc1NC(=O)Cn1nc(C)c([N+](=O)[O-])c1C	1	42.8	-13.3	-0.7	11.3	0.6
CC(C)CNC(=O)c1cc(-c2ccc(Cl)c(Cl)c2)on1	1	2.5	-5.0	-2.5	5.7	1
Cc1ccc(OCC(=O)NCC(=O)n2nc(C)cc2C)cc1	2.3*	48.4	-4.5	-127.7	3.0	0.5
Cc1ccc(C(=O)Nc2cccc(C(=O)NCc3ccccc3)c2)o1	0.1	52.1*	x	87.9*	x	0.5
COc1ccc(-c2cnc(SCC(=O)Nc3cc(C)on3)n2Cc2ccco2)cc1	0.1	61.0*	45.6	87.5*	-44.3	0.4
CCCC(c1nnnn1Cc1ccc(OC)cc1)N1CCN(c2ccccc2OC)CC1 (stereo not given)	0.5	42.7	-6.5	48.2	7.2	0.6
COc1ccc(OC)c(CNc2nc3ccccc3n2CCN2CCCCC2)c1	0.8	54.7*	8.3	16.7	-5.5	0.5
CCOC(=O)C1CCN(C(=O)c2cn(-c3ccccc3)nc2-c2cccnc2)CC1	0.6	20.5	x	39.4	x	0.8
O=C(Nc1ccccc1)N(Cc1cccs1)C1CCCC1	0.1	50.8*	9.0	85.2*	-5.5	0.5
CS(=O)(=O)N1CCC(C(=O)Nc2ccccc2)CC1	1.2	-1.5	5.0	-24.6	-4.5	1
CCCn1c(SCC(=O)Nc2c(CC)cccc2CC)nnc1C(C)C	0.5	57.7*	-0.2	49.3	0.6	0.4
Cc1cc(C)nc(SCC(=O)Nc2ccc(S(=O)(=O)Nc3nccs3)cc2)n1	0.8	-10.8	8.4	16.9	-10.1	1.1
COc1ccc(-n2c(=S)[nH]c3ccccc32)cc1	1.6	53.8*	2.8	-63.5	-0.9	0.5
Clc1ccc(CSc2nnnn2-c2ccc3c(c2)OCO3)c(Cl)c1	0.1	88.8*	3.1	87.9*	-0.9	0.1
CCSCCOC(=O)C1=C(C)N(C)C(=O)NC1c1cc(OC)ccc1OC (stereo not given)	0.2	92.7*	x	79.2*	x	0.1
O=C(CN1CCN(Cc2ccc3c(c2)OCO3)CC1)N1CCc2[nH]c3ccc(F)cc3c2C1	0.2	84.5*	-4.7	75.7*	9.3	0.2
Cc1ccc(-c2cc(-c3ccc(F)cc3)nc(N)c2C#N)o1	0.5	39.1	-11.1	52.2*	12.8	0.6
Cc1ccccc1-c1nc(CS(=O)(=O)CC(=O)N2CCc3ccccc32)c(C)o1	x	x	-1.3	x	1.1	x
